Screening data as filed in PubChem BioAssay.
The sample as a whole holds a higher share of hits than the screen did.
Tgondii IFNg = blocks Toxoplasma gondii growth in the presence of IFN-gamma. hit rate 3.8% among 69,000. activity change, negative = inhibition, % (test concentration not listed). Toxoplasma gondii growth in IFN-gamma-treated host cells; hits give low values; in the data active = activity change below about -70%, passing the limit was not always enough;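 also: host cells are HeLa cells infected with Toxoplasma gondii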
Hits are given with their value; - = inactive; ! = not confirmed by another sample.

SMILES	Tgondii IFNg
c1ccc(-c2nnc(-c3nc(NCCN4CCOCC4)c4ccccc4n3)o2)cc1	-
COc1ccc2c(c1)NC1(CCN(C(=O)Nc3cccc(C)c3C)CC1)c1cccn1-2	-
OC(CN1CCNCC1)Cn1ccc2ccccc21 (stereo unspecified)	-
COc1ccc(Cl)cc1CN(C)Cc1ncccc1C(=O)O	-
CC1CCN(c2ncnc3c2cnn3CC(=O)NCc2cccnc2)CC1	-
CCOc1ccc(-c2nc(Cn3ccn4nc(-c5ccc(F)cc5)cc4c3=O)c(C)o2)cc1	-
N#Cc1cc(Br)c(OCc2c(F)cccc2Cl)c(Br)c1	-78
COCCC(=O)N1CC2(CCN(Cc3ccsc3)C2)C1	-
Cc1ccc(NC(=O)C(=O)NCCc2csc(-c3ccc(F)cc3)n2)cc1	-
NC(=O)C1Cc2ccccc2CN1C(=O)c1cc(-c2ccccn2)nc2ccccc12 (stereo unspecified)	-
OC1(CNc2ncc(F)cn2)CCCNCC1 (stereo unspecified)	-
NC(=O)N1Cc2[nH]nc(COc3cccnc3)c2C1	-
CCc1ccc(-c2cc(C(=O)N3CCNC(=O)C3CCO)[nH]n2)cc1 (stereo unspecified)	-
O=C(Cn1c(=O)n(CC2CC2)c2ccc(C(=O)O)cc21)NCc1cccs1	-
Cc1ccc(C)c(NC(=O)C(=O)NCCc2csc(-c3ccc(F)cc3)n2)c1	-
c1cc(-n2cnnc2)ccc1OCC1CCCO1 (stereo unspecified)	-
COc1ccc(S(=O)(=O)NCCc2csc(-c3ccc(Cl)cc3)n2)cc1C	-
O=S1(=O)Cc2cnc(NCC3CC3)nc2[C@H]2CN(Cc3ccc(F)cc3)C[C@@H]21	-
Cc1cc(C(F)(F)F)nc(CNC(=O)CCc2c(C)nn(C)c2C)n1	-
CNCCCC12CCC(c3ccccc31)c1ccccc12	-79!
CCn1cc(S(=O)(=O)N2CCCCCC2c2cc(C)no2)c(C)n1 (stereo unspecified)	-
CC(C)CN(C[C@@H](O)[C@H](Cc1ccccc1)NC(=O)O[C@H]1CCOC1)S(=O)(=O)c1ccc(N)cc1	-
CC1(C)CC(N(Cc2ccncc2)Cc2ccc(N3CCOCC3)cc2)CC(C)(C)N1	-
Cn1c2ccccc2c2n[nH]c(=O)nc21	-105
CC(C)N(CCC#N)C(=O)Nc1ccc2c(c1)CCO2	-
SMILES	Tgondii IFNg
S=C(NCc1csc2ccccc12)c1ccccc1	-78
Clc1ccc(SCc2csc(-c3ccc(Cl)cc3)n2)cc1	-
Cc1cc(C)n(CCCN(C)C(=O)c2cnc(C)nc2C)n1	-
O=C(Cn1c(=O)cc(C(=O)N2CCCC2)c2ccccc21)Nc1cccc(Br)c1	-
CCN1c2cc(C)ccc2-n2cccc2C12CCN(S(=O)(=O)c1c(C)noc1C)CC2	-
CCc1cnc(C)nc1-c1ccc(-c2ccn[nH]2)cc1	-
Cc1ccc2c(c1)c1nc3ccccc3nc1n2C	-
O=C(c1ccc(N2CCC(NCc3cccc(Cl)c3)CC2)cc1)N1CCCC(CO)C1 (stereo unspecified)	-
Cc1oc(-c2ccc(NC(=O)Cc3cccc(F)c3)cc2)nc1Cn1cccn1	-87
C#C[C@]1(O)CCC2C3CCC4=CC(=O)CC[C@@H]4C3CC[C@@]21C (stereo partly specified)	-81.0
CCOC(=O)c1ccc(NC(=O)NCC(c2cccnc2)c2c[nH]c3ccccc23)cc1 (stereo unspecified)	-
CCN(CC)CCNC(=O)c1ccc(N)cc1	-
Cn1cc(CN(Cc2ccc(-n3ccnc3)cc2)C2CC2)cn1	-
C=C1c2cccc(O)c2C(=O)C2C(=O)[C@]3(O)C(=O)C(C(N)=O)C(=O)[C@@H](N(C)C)[C@@H]3[C@@H](O)[C@H]12 (stereo partly specified)	-72!
O=C1Cc2cc(-c3cccc(-n4cccn4)c3)ccc2N1	-93
O=C(Nc1ccccc1)Nc1ccc(-c2ccc(C(=O)[C@@H]3CCC[C@@H]3C(=O)O)cc2)cc1	-
COc1cccc(-c2nc3c(s2)CN(S(=O)(=O)c2ccc(Cl)cc2)CC3)c1	-
Cc1ccc(F)cc1NC(=O)c1nnn(Cc2nc(-c3ccc(OC(C)C)cc3)oc2C)c1C	-
COc1cc(OC)c(NC(=O)NCC(c2cccnc2)c2c[nH]c3ccccc23)cc1Cl (stereo unspecified)	-
O=C(Cn1nnc(-c2ccc(C(F)(F)F)cc2)n1)Sc1ccc(F)cc1F	-
Cc1oc(-c2ccc(C(=O)NCCN3CCOCC3)cc2)nc1CN1CCc2ccccc21	-
C[C@@H]1CN([C@H](C)CO)S(=O)(=O)c2ccc(C#Cc3ccccc3F)cc2O[C@@H]1CN(C)C(=O)Cc1cccnc1	-99
O=C(CNC(=O)OCc1ccccc1)NC1CCCCCC1	-
CCOC1CCC2(CCN(Cc3cnn(C)c3)CC2)c2ccccc21 (stereo unspecified)	-
Cn1c(SCC(=O)N2c3ccccc3Sc3ccccc32)nnc1-c1ccncc1	-
Cc1cc(NC(=O)c2cncc(NS(=O)(=O)c3ccc(Cl)cc3)c2)no1	-
Cc1cc(C(=O)N2CCC(c3cc4c(ncn4C)c(NCC4CC4)n3)CC2)ccc1Cl	-85
COCCN1CCC2(CC1)CC(NCC1CC1)c1ccccc12 (stereo unspecified)	-
